This is an account of results in PubChem BioAssay.

The structures appear in SMILES notation. Calls of active or inactive are those of the source. Unless noted, no rule for the calls is given here.

Test [1] in a line: compounds binding Alexa647 anti-His antibody – biochemical, small-molecule microarray, 635 nm fluorescence, artefact control for SMM control protein annotation, primary screen (AID 1128).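 Also: score merges feature fluorescence with signal-to-noise for each printed compound spot.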 The settings on record: higher = more signal.
The subject of test [2] is Human papillomavirus type 1a E7 protein (residues 1-88). The test is described as follows: HPV1a E7 small-molecule binders, primary screen, biochemical, small-molecule microarray, residues 1-88, 635 nm (AID 1129). As to conditions: small-molecule microarray binding, fluorescence 635 nm; higher = more signal.
Test [3] deals with Focal adhesion kinase 1 (Homo sapiens) (UniProt Q05397). The test is described as follows: PTK2 protein binding on printed compound slides – biochemical, small-molecule microarray, 635/667 nm fluorescence, BSA, DTT, primary screen (AID 1130).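 Also: composite of spot emission at 667 nm and signal to noise over triplicate slides.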 As to conditions: 635 nm fluorescence, higher = more signal.
The test system of test [4] is Fibrinogen (Alexa647-labelled). Description: Alexa647-fibrinogen binding to printed small molecules – biochemical, small-molecule microarray, 635/667 nm fluorescence, artefact control for SMM control-protein annotation, profiling panel (AID 1131).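 Also: z-score merges 667 nm fluorescence with per-spot signal-to-noise over triplicate slides.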 The settings on record: fibrinogen-A647 binding fluorescence, higher = more signal.
Test [5] concerns the target Follistatin (Homo sapiens) (UniProt P19883). The test is described as follows: FST protein binding to printed compounds – biochemical, small-molecule microarray, 635/667 nm fluorescence, primary screen (AID 1132). The settings on record: 635 nm fluorescence, higher = more signal.
Test [6] addresses Fibroblast growth factor 2 (Homo sapiens) (UniProt P09038). Description: basic fibroblast growth factor binding to printed compounds – biochemical, small-molecule microarray, 635/667 nm fluorescence, primary screen (AID 1133). The settings on record: FGF2, fluorescence 635/667, higher = more signal.
Test [7] is described as follows: JC-1 mitochondrial potential readout, lung cancer cells – cell-based, A549, JC-1 fluorescence, basal, 24 h, 100 nL, profiling panel (AID 1138).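 Also: A549 lung adenocarcinoma cells under basal conditions with no added stimulus; test concentration not given here.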 The settings on record: higher = more signal.
The subject of a further test is Lefty1. Description: Lefty1 protein binding to printed compounds – biochemical, small-molecule microarray, 635/667 nm fluorescence, primary screen (AID 1139). The settings on record: fluorescence 635/667, higher = more signal.
In test [8] the test system is wheat germ agglutinin (Triticum aestivum), Alexa647-labelled. The test is described as follows: Alexa647-WGA lectin binding to printed small molecules – biochemical, small-molecule microarray, 635/667 nm fluorescence, artefact control for SMM control-protein annotation, profiling panel (AID 1140).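 Also: score merges 667 nm feature emission with signal to noise over triplicate slides.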 The settings on record: WGA-A647 binding, 635 nm fluorescence, higher = more signal.

In test [9] the target is Luciferin 4-monooxygenase (Photinus pyralis) (UniProt P08659). The test is described as follows: inhibition of purified Photinus pyralis luciferase – biochemical, luminescence, purified enzyme, 2006 set, primary screen (AID 1141).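 Also: cell-free assay with purified firefly luciferase at 100 ng per well in PBS; test concentration not given here.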 The settings on record: purified firefly luciferase, SteadyGlo luminescence, 30 min; higher = more signal, called active from +8 up or from −8 down.

Test [10] has as its system Wnt5a (protein binding on small-molecule microarray). Description: small molecules binding Wnt5a protein – biophysical, small-molecule microarray, 635/667 nm fluorescence, primary screen (AID 1142).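 Also: fluorescence read at 667 nm with signal to noise per printed feature.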 As to conditions: 635 nm fluorescence, higher = more signal.
A short description of test [11]: ATP-based viability of Huh7 replicon cells – cell-based, CellTiter-Glo luminescence, basal, 48 h, cytotoxicity control for HCV replication inhibitor project, primary screen (AID 1143).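 Also: Huh7 hepatoma cells carrying a hepatitis C replication reporter with no stimulus; test concentration not given here.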 The settings on record: higher = more signal, called active from +8 up or from −8 down. On the technique in general: Replicon systems follow genome replication, usually without infectious particles.

Test [12] in a line: Pseudomonas biofilm growth suppression – PAO1 strain, BacTiter-Glo luminescence, LB-PBS, primary screen (AID 1144). The settings on record: P. aeruginosa PAO1 biofilm, 12 h, higher = more signal.
Test [13] can be described thus: basal CRE-LacZ reporter activity in PC12 – cell-based, unstimulated, primary screen (AID 1145). As to conditions: no forskolin, luminescence, 4.5 h, higher = more signal, called active from +8 up or from −8 down.
A short description of test [14]: forskolin-driven CRE-LacZ activity in PC12 – cell-based, CRE-LacZ reporter, forskolin-stimulated, primary screen (AID 1146).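 Also: PC12 cells with 6xCRE LacZ reporter stimulated by forskolin 10 µM; beta-galactosidase reporter signal reflecting CREB driven transcription.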 The settings on record: luminescence, 4.5 h, higher = more signal, called active from +8 up or from −8 down.
Test [15] deals with Streptavidin (Streptomyces avidinii) (UniProt P22629). The test is described as follows: compounds binding control protein streptavidin – biophysical, small-molecule microarray, 635/667 nm fluorescence, artefact control for SMM compound annotation, primary screen (AID 1147).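 Also: signal reflects streptavidin binding to arrayed compounds as a control protein.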 As to conditions: higher = more signal.
Test [16] in a line: probe aInhba binding on compound microarray – biochemical, small-molecule microarray, 635/667 nm fluorescence, primary screen (AID 1148).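 Also: score merges 667nm spot fluorescence with signal-to-noise for antibody binding to printed compounds.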 As to conditions: higher = more signal.
For test [17], the target named is Torsin-1A (Homo sapiens) (UniProt O14656). The test is described as follows: TOR1A wild-type binding on microarray – cell lysate, small-molecule microarray, lysate, 635/667 nm, primary screen (AID 1149). The settings on record: COS7 hTOR1A-WT lysate, 635 nm fluorescence, higher = more signal.
Test [18] shares this target. Description: torsin A mutant lysate binding on microarrays – cell lysate, small-molecule microarray, COS7 lysate, 635/667 nm fluorescence, primary screen (AID 1150).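 Also: score pools 667 nm emission and signal to noise measuring lysate protein binding.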 As to conditions: COS7 hTOR1A mutant lysate, 635 nm fluorescence, higher = more signal.
For test [19], the system named is Sonic hedgehog protein (Shh). The test is described as follows: Sonic hedgehog microarray binding compounds – biochemical, small-molecule microarray, 635/667 nm fluorescence, primary screen (AID 1151).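 Also: Shh protein binding to compounds spotted on small-molecule microarray slides; score combines spot fluorescence intensity with signal-to-noise across triplicate slides.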 As to conditions: 635 nm fluorescence, higher = more signal.

Chain of Torsin-1A (Homo sapiens) (O14656 whole entry, looked up): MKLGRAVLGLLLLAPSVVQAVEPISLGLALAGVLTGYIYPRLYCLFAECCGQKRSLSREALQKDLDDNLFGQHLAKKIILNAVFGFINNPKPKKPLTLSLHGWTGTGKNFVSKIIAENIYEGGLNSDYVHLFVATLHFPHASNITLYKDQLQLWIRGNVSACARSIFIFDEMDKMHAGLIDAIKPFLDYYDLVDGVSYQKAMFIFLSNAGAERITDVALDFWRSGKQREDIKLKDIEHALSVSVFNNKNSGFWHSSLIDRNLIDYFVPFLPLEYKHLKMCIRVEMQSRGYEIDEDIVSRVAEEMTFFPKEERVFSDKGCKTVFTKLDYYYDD
Chain of Fibroblast growth factor 2 (Homo sapiens) (P09038 whole entry, looked up): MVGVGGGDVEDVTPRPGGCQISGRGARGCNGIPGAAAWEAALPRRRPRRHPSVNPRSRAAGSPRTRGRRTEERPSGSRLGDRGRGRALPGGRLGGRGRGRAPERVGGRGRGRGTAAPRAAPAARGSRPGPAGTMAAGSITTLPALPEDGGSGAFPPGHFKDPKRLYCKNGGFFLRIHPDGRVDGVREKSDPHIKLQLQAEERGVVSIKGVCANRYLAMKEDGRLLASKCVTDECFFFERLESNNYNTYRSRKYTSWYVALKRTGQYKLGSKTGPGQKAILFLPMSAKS
Chain of Focal adhesion kinase 1 (Homo sapiens) (Q05397 whole entry, looked up): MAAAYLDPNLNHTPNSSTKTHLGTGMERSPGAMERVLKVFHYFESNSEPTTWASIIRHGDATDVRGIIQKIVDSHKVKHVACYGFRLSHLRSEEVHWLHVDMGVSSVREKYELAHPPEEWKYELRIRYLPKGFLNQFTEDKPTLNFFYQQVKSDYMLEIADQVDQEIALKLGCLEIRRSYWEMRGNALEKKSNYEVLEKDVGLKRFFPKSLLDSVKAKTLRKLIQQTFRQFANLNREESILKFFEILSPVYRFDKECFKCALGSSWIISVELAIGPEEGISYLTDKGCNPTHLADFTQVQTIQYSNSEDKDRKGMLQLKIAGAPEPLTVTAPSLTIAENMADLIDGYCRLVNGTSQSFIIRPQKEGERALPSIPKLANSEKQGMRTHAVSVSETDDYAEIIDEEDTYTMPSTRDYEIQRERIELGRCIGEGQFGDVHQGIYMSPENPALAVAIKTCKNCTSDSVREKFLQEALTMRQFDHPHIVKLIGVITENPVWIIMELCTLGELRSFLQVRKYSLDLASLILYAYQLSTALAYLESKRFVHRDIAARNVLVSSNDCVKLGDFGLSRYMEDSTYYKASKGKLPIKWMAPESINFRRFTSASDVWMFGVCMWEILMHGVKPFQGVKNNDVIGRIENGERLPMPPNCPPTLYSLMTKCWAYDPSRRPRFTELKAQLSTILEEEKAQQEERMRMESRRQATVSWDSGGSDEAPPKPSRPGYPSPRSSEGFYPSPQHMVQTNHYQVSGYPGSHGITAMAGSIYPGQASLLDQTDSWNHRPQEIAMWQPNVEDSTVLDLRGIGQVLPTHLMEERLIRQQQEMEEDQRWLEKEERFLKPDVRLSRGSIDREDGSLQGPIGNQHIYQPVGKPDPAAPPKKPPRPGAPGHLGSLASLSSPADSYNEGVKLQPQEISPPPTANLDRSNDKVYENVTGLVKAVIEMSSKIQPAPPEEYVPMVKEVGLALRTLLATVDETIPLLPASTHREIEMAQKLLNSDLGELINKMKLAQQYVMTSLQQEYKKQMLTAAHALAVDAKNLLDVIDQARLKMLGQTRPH
Chain of Follistatin (Homo sapiens) (P19883 whole entry, looked up): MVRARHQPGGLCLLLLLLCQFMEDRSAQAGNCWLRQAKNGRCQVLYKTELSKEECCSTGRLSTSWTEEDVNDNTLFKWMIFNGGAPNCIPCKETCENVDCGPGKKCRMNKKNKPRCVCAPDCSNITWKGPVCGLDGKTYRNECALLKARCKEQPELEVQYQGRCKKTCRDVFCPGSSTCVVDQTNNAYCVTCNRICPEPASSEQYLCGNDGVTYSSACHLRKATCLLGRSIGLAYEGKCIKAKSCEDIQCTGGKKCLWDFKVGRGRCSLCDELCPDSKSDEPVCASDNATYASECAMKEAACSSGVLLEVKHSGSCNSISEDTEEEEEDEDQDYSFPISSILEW
Chain of Streptavidin (Streptomyces avidinii) (P22629 whole entry, looked up): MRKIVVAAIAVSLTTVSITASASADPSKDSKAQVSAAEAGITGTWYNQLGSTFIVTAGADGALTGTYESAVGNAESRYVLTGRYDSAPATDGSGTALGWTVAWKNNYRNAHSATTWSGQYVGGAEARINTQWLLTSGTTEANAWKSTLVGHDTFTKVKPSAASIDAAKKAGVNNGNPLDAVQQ
Chain of Luciferin 4-monooxygenase (Photinus pyralis) (P08659 whole entry, looked up): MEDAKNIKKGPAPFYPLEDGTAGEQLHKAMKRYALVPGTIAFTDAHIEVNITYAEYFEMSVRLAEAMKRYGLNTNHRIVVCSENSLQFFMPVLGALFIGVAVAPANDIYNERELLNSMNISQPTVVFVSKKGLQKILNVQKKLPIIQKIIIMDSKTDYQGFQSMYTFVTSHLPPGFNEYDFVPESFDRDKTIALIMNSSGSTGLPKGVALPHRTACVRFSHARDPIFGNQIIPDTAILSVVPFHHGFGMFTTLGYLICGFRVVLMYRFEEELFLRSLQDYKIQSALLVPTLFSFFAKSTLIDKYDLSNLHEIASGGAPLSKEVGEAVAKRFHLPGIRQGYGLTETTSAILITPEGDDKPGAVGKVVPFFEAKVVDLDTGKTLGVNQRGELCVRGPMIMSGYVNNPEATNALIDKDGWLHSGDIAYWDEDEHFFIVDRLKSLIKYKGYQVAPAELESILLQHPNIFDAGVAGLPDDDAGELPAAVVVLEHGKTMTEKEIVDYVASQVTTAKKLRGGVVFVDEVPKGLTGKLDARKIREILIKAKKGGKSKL

As for `CC(C)(C)OC(=O)CC[C@@]1(C(=O)NCc2ccccc2)N=C(c2ccc(OCCCO)cc2)O[C@@H]1c1ccccc1N=[N+]=[N-]`, the composite z-score in test [1] came to 1.63; in [2], 1.25; in test [3], 1.22; in test [4], 0.951; in test [5] it was 1.39; in test [6], 1.58. Besides, the composite z-score in the test with Lefty1 is 0.432; in test [8], 1.07; in test [10], 0.717; in test [15], 1.8; in test [16], 0.0839; with Torsin-1A (Homo sapiens) [17], -0.183. The composite z-score was determined as 1.33 with Torsin-1A (Homo sapiens) [18] and 0.101 in [19]. Besides, the z-score is -1.16 in [7]; -11 (active) in test [9]; -2.53 (inactive) in [11]; 0.014 (inactive) in test [12]; 1.73 (inactive) in [13]; -0.947 (inactive) in test [14].
Turning to `COC(=O)C(CC#Cc1ccc2c(c1)[C@]1(C(=O)N2)[C@H](C(=O)N2CCN(c3ncccn3)CC2)[C@H]2C(=O)O[C@H](c3ccccc3)[C@H](c3ccccc3)N2[C@@H]1c1ccc(OCCO)cc1)C(=O)OC`, the composite z-score in test [1] turned out to be 2.65; in test [2] it was 1.25; in [3], 0.179; in test [4] it was 0.982; in test [5], 1.38; in test [6], 1.63. Further, the composite z-score in the test on Lefty1 stood at 1.31; in [8], 1.03; in test [10], 0.545; in test [15], 0.736; in test [16], 0.109; with Torsin-1A (Homo sapiens) [17], 0.393. Moreover, the composite z-score with Torsin-1A (Homo sapiens) [18] stood at 0.798; in test [19] it was 2.23. In addition, the z-score in test [7] was -1.35; in [9], -1.22 (inactive); in test [11], -1.02 (inactive); in test [12], -0.99 (inactive); in [13], -0.671 (inactive); in test [14], -0.772 (inactive).
On to `C[C@@H]1ON(c2ccc(C(=O)OC(C)(C)C)cc2)[C@H](c2ccc(O)cc2)[C@H]1C(=O)N1C(=O)OC[C@H]1Cc1ccccc1`, for which the composite z-score in [1] turned out to be 0.249; in test [2], 1.03; in test [3], 0.437; in [4], 0.584; in test [5], 0.472; in test [6] it was 0.382. The composite z-score in the test on Lefty1 was 1.29; in [8], 0.828; in test [10], 0.218; in test [15], 0.922; in test [16], -0.0552; with Torsin-1A (Homo sapiens) [17] it was 0.438. Moreover, the values for the composite z-score (in the test with Torsin-1A (Homo sapiens) [18]; in test [19]) were 0.616 and 0.596, respectively. Also, the z-score in test [7] was -1.49; in test [9] it was -0.416 (inactive); in test [11], -2.96 (inactive); in test [12], 0.133 (inactive); in test [13], 1.22 (inactive); in [14], 0.419 (inactive).
Turning to `CCOC(=O)C1CCCCN1` (stereo not given), the composite z-score in test [1] was 0.313; in [2], 0.859; in [3], -0.0288; in [4], 0.367; in test [5], 0.599; in [6] it was 0.522. Besides, the composite z-score was 0.589 in the test on Lefty1; 0.109 in test [8]; 0.781 in test [10]; 0.412 in test [15]; 0.705 in test [16]; 0.544 in the test with Torsin-1A (Homo sapiens) [17]. For the same molecule, the composite z-score with Torsin-1A (Homo sapiens) [18] worked out at 0.388; in test [19], 0.506. Also, the z-score in test [7] is -0.0223; in test [9], 0.48 (inactive); in [11], 0.319 (inactive); in test [12], 0.566 (inactive); in test [13] it was -0.788 (inactive); in test [14] it was -0.398 (inactive).
For `C=CCC(OC(C)=O)[C@@H]1[C@@H](N(Cc2cc3ccccc3o2)C(=O)c2ccc(C)cc2)c2cc(OCCCO)ccc2N1C(=O)Cc1ccc(OC)cc1` (stereo not given in full), the composite z-score in test [1] was 0.0464; in [2] it was -0.454; in test [3], 0.0903; in test [4], 0.0839; in [5], 0.924; in [6], 0.158. The composite z-score with Lefty1 is -0.0083; in test [8] it was 0.273; in test [10], 0.525; in test [15] it was 1.57; in [16], -0.0044; with Torsin-1A (Homo sapiens) [17], -0.28. Also, the composite z-score with Torsin-1A (Homo sapiens) [18] amounted to 0.0194; in [19], 0.809. Also, the z-score was 1.33 in test [7]; -1.37 (inactive) in [9]; -0.102 (inactive) in [11]; -0.491 (inactive) in test [12]; 0.558 (inactive) in [13]; -0.409 (inactive) in test [14].
